Values joined by “and” are separate entries in the source; they are usually repeats but may differ in a detail not shown here. Equal values may be shown once. Inconclusive results are not listed. Where a structure was tested more than once in an assay, its records may differ in their call. Active and inactive are the calls of the source. Rule for the calls, unless noted: active = hit-call score of the fitted dose curve at least 0.9, where 1 is the maximum; inactive = score below 0.9.
How the values were obtained:
[1] = CCTE_Shafer_MEA_acute_LDH: CCTE's Lactate Dehydrogenase Assay for Cytotoxicity in the Neural Acute Assay, Shafer Lab (AID 2284086; active = hit-call score of the fitted dose curve at least 0.9, where 1 is the maximum;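 note: active means LDH release rises above DMSO vehicle level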)
Method in brief: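 Rat cortical neurons cultured on microelectrode arrays; baseline 40-min recording, compound added, second 40-min recording; medium then sampled for released LDH (colorimetric kit, 490 nm). DMSO = negative control.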

[2] = CCTE_Shafer_MEA_dev_mutual_information_norm: CCTE's Neural Network Formation Assay for Mutual Information Normalization, Shafer Lab (AID 2284091);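 for AC50: mutual information between electrodes summarised as area under curve across four recording days; potency is for a decrease in mutual information relative to DMSO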
Method in brief: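 Developing rat cortical networks on 16-electrode MEA wells are treated throughout formation (DIV 0–12). Shared electrode information is recorded four times, converted to area-under-curve, and fitted for decreases against DMSO vehicle.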

[3] = CCTE_Shafer_MEA_dev_correlation_coefficient_mean: CCTE's Neural Network Formation Assay for Mean Correlation Coefficient, Shafer Lab (AID 2284093);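 for AC50: well mean pairwise spike train correlation integrated as AUC over recording days 5 to 12; potency fitted for loss of correlation relative to DMSO vehicle wells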
Method in brief: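 Spontaneous activity recorded on days 5, 7, 9 and 12 post-plating; pairwise spike correlations are averaged across active electrodes and collapsed to an area-under-curve. Rat cortical cultures are dosed from plating through 12 days, with compound renewed at media changes.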

[4] = CCTE_Shafer_MEA_dev_AB: CCTE's Alamar Blue Assay for Cytotoxicity in the Neural Network Formation Assay, Shafer Lab (AID 2284083; active = hit-call score of the fitted dose curve at least 0.9, where 1 is the maximum;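 note: twelve days of exposure from plating with re-dosing on DIV 5 and 9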)
Description: CCTE_Shafer_MEA_dev assay is conducted using Axion Biosystems 48 well microelectrode array (MEA) plates and Maestro recording system. Each well of the MEA plate contains a grid of 16 microelectrodes embedded in the culture surface. Electrically active cells, such as neurons, can be cultured over the electrodes, and electrical activity in these cells can be recorded extracellularly. The spontaneous firing of neurons is captured from each electrode on a microsecond timescale providing both temporally and spatially precise data. […] The CCTE_Shafer_MEA_dev assay uses primary cultures of rat cortical neurons. Recordings are made on days post-plating 5, 7, 9 and 12. As these cultures mature over time, neural networks develop functional activity and form cohesive networks in which electrical activity can be highly coordinated. CCTE_Shafer_MEA_dev_AB is 1 of 19 assay components of the CCTE_Shafer_MEA_dev assay. It measures the resazurin reduction using fluorescence.Data from the assay component CCTE_Shafer_MEA_dev_AB was analyzed into 1 assay endpoint. This assay endpoint, CCTE_Shafer_MEA_dev_AB, was analyzed in the positive analysis fitting direction relative to DMSO as the negative control and baseline of activity. Using a type of viability reporter, loss-of-signal activity can be used to understand cell viability.
On the day prior to culture, each well was coated thoroughly with 150 uL of 0.05% polyethyleneimine (PEI, Sigma Cat P3143) in 50 mM HEPES (Sigma Cat H7523) at a pH of 8. The plate was incubated at 37C for one hour. PEI was rinsed out with 500 uL of sterile water three times. Plates were stored at 4C until the day of culture. This culture was plated at a seeding density of 1.5 x 10^5 cells/well on a 48-well MEA plate, prepared as described above. Cells were administered via a 25 uL media/laminin (20 ng/ml; Sigma Cat L2020-1MG) drop directly onto the microelectrode array, as adding the cells with the laminin results in better attachment than pre-coating with laminin. After 2 hours, an additional 475 uL of cortical media was added and the cells returned to the incubator. Exposure starts at day 0 of plating and is continued over twelve days of network development until the experiment is terminated. Cells are fed with fresh medium on DIV 5 and 9, following the recordings on those days. The entire volume of media in the well is exchanged and any vehicle or compound treatment is renewed. Complete details are found in OP-NHEERL/ISTD/SBB/TJS/2015-03-r0 (available on request, email shafer.tim@epa.gov). Measurement of the electrical activity is non-invasive, and recordings can be made from the same plate over multiple different days of the culture. […]

[5] = UKN5_HCS_SBAD2_neurite_outgrowth: University of Konstanz (UKN) Leist Lab Neurite Outgrowth Assay in human iPSC-derived immature Dorsal Root Ganglia Neurons (UKN5) (AID 2284070); settings: actives raise or lower the signal
Method in brief: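 Read-out: calcein-AM-stained neurite area by high-content imaging, Hoechst H-33342 for viability, after 24 h exposure of iPSC-derived immature dorsal root ganglia neurons. Activity fitted in both directions relative to DMSO baseline.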

[6] = UKN2_HCS_IMR90_neural_migration: University of Konstanz (UKN) Leist Lab Neural Crest Cell Migration Assay in human induced IMR90 Pluripotent Stem Cells (UKN2) (AID 2284204); settings: actives raise or lower the signal
Description: UKN2_HCS_IMR90 is a cell-based, multiplexed-readout assay screening for neural crest cell migration and cell viability that uses IMR90 (neural crest cells differentiated from iPSC), a human embryo cell line, with measurements taken at […] after chemical dosing in a microplate: 96-well plate. UKN2, also known as cMINC, is an assay that uses IMR90 cells (neural crest cells differentiated from iPSC) as a model of neural crest cell migration. 24 hr after cell seeding, cell migration was initiated and proceeded for 24 hr. Then, chemical was applied, and after 24 hr of exposure migration and viability were assessed using high-content imaging of cells stained with calcein-AM and Hoechst H-33342.UKN2_HCS_IMR90_neural_migration is an assay component measured from the UKN2_HCS_IMR90 assay. It is designed to make measurements of neural crest cell migration, a form of morphology reporter, as detected with Fluorescence intensity signals by HCS Fluorescent Imaging.The assay endpoint UKN2_HCS_IMR90_neural_migration was analyzed with bidirectional fitting relative to DMSO as the negative control and baseline of activity. Using a type of morphology reporter, gain or loss-of-signal activity can be used to understand developmental effects. […]
The wells are coated with PLO/laminin/fibronectin. […] Quantification of migration and viability is done by high content imaging analysis.

[7] = UKN4_HCS_LUHMES_neurite_outgrowth: University of Konstanz (UKN) Leist Lab Neurite Outgrowth Assay in human LUHMES cells (UKN4) (AID 2284206); settings: actives raise or lower the signal
Method in brief: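 Day 0 switch to differentiation medium; day 2 replate (30000 cells/well) without cAMP and GDNF; compounds added 30 min–2 h later. At 23.5 h, 30 min calcein-AM/H-33342 live stain, then imaging.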

[8] = IUF_NPC1b_proliferation_BrdU_72hr: Leibniz Research Institute for Environmental Medicine (IUF) 72-hour Neural Progenitor Cell Bromodeoxyuridine (BrdU) Proliferation Assay (NPC1b) (AID 2284207)
Method in brief: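 Proliferation of primary human neural progenitor cells: 72 h compound treatment at 37C, 5% CO2, pH 7.2-7.6, in EGF/FGF-containing medium. Readout is BrdU uptake (last 16 h) by chemiluminescent ELISA, normalised to DMSO.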

[9] = IUF_NPC1a_proliferation_area_72hr: Leibniz Research Institute for Environmental Medicine (IUF) 72-hour Neural Progenitor Cell Proliferation Area Assay (NPC1a) (AID 2284208)
Method in brief: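 hNPC spheres (human fetal cortex, GW 16-19), one per poly-Hema U-bottom well; EGF+FGF medium; dosed day 0, no re-dosing; 72 h, 37C, 5% CO2; phase-contrast sphere area; DMSO = baseline; minus-GF = positive ctrl.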

[10] = IUF_NPC1_viability_72hr: Viability Assessment at 72 hours in the Leibniz Research Institute for Environmental Medicine (IUF) Neural Progenitor Cell Proliferation Assay (NPC1) (AID 2284209)
Method in brief: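 hNPC spheres, 1/well, EGF+FGF medium, 37C/5% CO2; dosed day 0, 72 h, no re-dosing. Resazurin reduction (alamar blue) fluorescence; DMSO = negative control/baseline; growth-factor-free wells as positive control.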

C=C[Si](OC(C)=O)(OC(C)=O)OC(C)=O
outcome [1]: inactive

CCCCC(CC)COC(=O)c1ccccc1O (centres undefined)
outcome [1]: inactive

CO[Si](OC)(OC)c1ccccc1
outcome [1]: inactive

CC=CC(F)(F)C(F)(F)C(F)(F)F
outcome [2]: inactive | AC50 [3]: 3.71 µM (active)

N[C@H]1C(O)O[C@H](CO)[C@H](O)[C@@H]1O (some centres undefined)
AC50 [4]: 2.98 µM (active) | outcome [2]: inactive | AC50 [3]: 25.4 µM (active)

O=C1CCCN1CCO
outcome [1]: inactive

Nc1ncn([C@@H]2O[C@H](CO)[C@@H](O)[C@H]2O)c(=O)n1
AC50 [5]: 10 µM (active) | AC50 [4]: 5 nM (active) and 15 µM (active) | outcome [1]: inactive | AC50 [2]: 1.39 µM (active) | outcome [2]: inactive | AC50 [3]: 2.91 µM (active) | outcome [3]: inactive | outcome [6]: inactive | AC50 [7]: 13 µM (active) | AC50 [8]: 0.253 µM (active) | outcome [9]: inactive | outcome [10]: inactive

CCCCC(CC)COCC1CO1 (centres undefined)
outcome [1]: inactive

CC1(C)S[C@@H]2[C@H](NC(=O)COc3ccccc3)C(=O)N2[C@H]1C(=O)O
outcome [2]: inactive | outcome [3]: inactive | outcome [8]: inactive | outcome [9]: inactive | outcome [10]: inactive

O=C(c1ccc(O)cc1)c1ccc(O)cc1O
outcome [1]: inactive

CCO[Si](C)(OCC)OCC
outcome [1]: inactive

CN(C)c1ccc(C(=N)c2ccc(N(C)C)cc2)cc1
AC50 [4]: 4.33 µM (active) | AC50 [2]: 0.975 µM (active) | AC50 [3]: 1.71 µM (active)

CCOC(F)(F)C(F)(F)C(F)(F)C(F)(F)F
outcome [4]: inactive | outcome [2]: inactive | outcome [3]: inactive

CN1C(=O)N(C)C(O)C1O (centres undefined)
outcome [1]: inactive

Nc1ccc(N)c(Cl)c1
outcome [1]: inactive

c1ccc2c(c1)ccc1cc3c(ccc4ccccc43)cc12
outcome [2]: inactive | outcome [3]: inactive

FC(F)=C(F)OC(F)(F)C(F)(F)C(F)(F)F
outcome [2]: inactive | outcome [3]: inactive

COC(F)(F)C(F)(C(F)(F)F)C(F)(F)F
outcome [2]: inactive | outcome [3]: inactive

CCOC(=O)c1ccccc1C(=C1C=C(Br)C(=O)C(Br)=C1)c1cc(Br)c(O)c(Br)c1
outcome [1]: inactive

Source: PubChem BioAssay (EPA / NIEHS)
